# Reference: PubChem BioAssay (EPA / NIEHS)
# Where “and” joins values, the source holds several entries; their conditions need not be identical. Equal values may be shown once. Results filed as inconclusive are left out. Calls of active or inactive are those of the source. Rule for the calls: active = hit-call score of the fitted dose curve at least 0.9, where 1 is the maximum; inconclusive = response in the unintended direction; inactive = score below 0.9.
# Test: CCTE_Shafer_MEA_acute_AB: CCTE's Alamar Blue Assay for Cytotoxicity in the Neural Acute Assay, Shafer Lab (AID 2284069);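 note: active compounds lower the viability signal compared with DMSO wells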
# In short: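 Metabolic activity in chemically exposed rat cortical neurons (MEA cultures, day 13/15 post-plating) measured via CellTiter Blue resazurin reduction, 544/590 nm fluorescence; fitted relative to DMSO, with signal loss indicating reduced viability.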
Compound,outcome,AC50
CCCCCCCCCCCCCCCS(=O)(=O)Oc1ccccc1,inactive,
CCC(=C(c1ccc(O)cc1)c1ccc(OCCN(C)C)cc1)c1ccccc1,inactive,
CN1CCN(c2ccccc2/C=C2\SCCN(c3ccc(Cl)c(Cl)c3)C2=O)CC1,inactive,
CC#C[C@]1(O)CC[C@H]2[C@@H]3CCC4=CC(=O)CCC4=C3[C@@H](c3ccc(N(C)C)cc3)C[C@@]21C,inactive,
CC(C)(C)c1cc(C(C)(C)C)c(O)c(C(C)(C)C)c1,inactive,
O=C(O)c1ccccc1C(c1ccc(O)cc1)c1ccc(O)cc1,inactive,
Cc1cc(CCN2CCN(c3nsc4ccccc34)CC2)cc2c1NC(=O)CC2(C)C,inactive,
CC(=O)NC1(c2cccc(F)c2)CCN(CC[C@@]2(c3ccc(Cl)c(Cl)c3)CN(c3ccccc3)C(=O)CO2)CC1,inactive,
CN1CCC[C@H]1c1cccnc1,inactive,
CC(C)CCCCCCOC(=O)CCCCC(=O)OCCCCCCC(C)C,inactive,
OCCC(F)(F)C(F)(F)C(F)(F)C(F)(F)C(F)(F)C(F)(F)C(F)(F)C(F)(F)F,inactive,
NC(=O)N(O)[C@@H]1C=C[C@H](Oc2cccc(Oc3ccc(F)cc3)c2)C1,inactive,
Oc1cc2ccccc2c2ccccc12,,8 µM (active)
CCc1ccc(CCOc2ccc(CC3SC(=O)NC3=O)cc2)nc1 (stereo not drawn),inactive,
OC1CCC(C2CCCCC2)CC1 (stereo not drawn),inactive,
CCCCCCCCCCCCc1ccccc1S(=O)(=O)O,inactive,
CN(C)C=O,inactive,

# Test: CCTE_Shafer_MEA_dev_AB: CCTE's Alamar Blue Assay for Cytotoxicity in the Neural Network Formation Assay, Shafer Lab (AID 2284083);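 note: twelve days of exposure from plating with re-dosing on DIV 5 and 9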
# Method: CCTE_Shafer_MEA_dev assay is conducted using Axion Biosystems 48 well microelectrode array (MEA) plates and Maestro recording system. Each well of the MEA plate contains a grid of 16 microelectrodes embedded in the culture surface. Electrically active cells, such as neurons, can be cultured over the electrodes, and electrical activity in these cells can be recorded extracellularly. The spontaneous firing of neurons is captured from each electrode on a microsecond timescale providing both temporally and spatially precise data. […] The CCTE_Shafer_MEA_dev assay uses primary cultures of rat cortical neurons. Recordings are made on days post-plating 5, 7, 9 and 12. As these cultures mature over time, neural networks develop functional activity and form cohesive networks in which electrical activity can be highly coordinated. CCTE_Shafer_MEA_dev_AB is 1 of 19 assay components of the CCTE_Shafer_MEA_dev assay. It measures the resazurin reduction using fluorescence.Data from the assay component CCTE_Shafer_MEA_dev_AB was analyzed into 1 assay endpoint. This assay endpoint, CCTE_Shafer_MEA_dev_AB, was analyzed in the positive analysis fitting direction relative to DMSO as the negative control and baseline of activity. Using a type of viability reporter, loss-of-signal activity can be used to understand cell viability.
# On the day prior to culture, each well was coated thoroughly with 150 uL of 0.05% polyethyleneimine (PEI, Sigma Cat P3143) in 50 mM HEPES (Sigma Cat H7523) at a pH of 8. The plate was incubated at 37C for one hour. PEI was rinsed out with 500 uL of sterile water three times. Plates were stored at 4C until the day of culture. This culture was plated at a seeding density of 1.5 x 10^5 cells/well on a 48-well MEA plate, prepared as described above. Cells were administered via a 25 uL media/laminin ([…]; Sigma Cat L2020-1MG) drop directly onto the microelectrode array, as adding the cells with the laminin results in better attachment than pre-coating with laminin. After 2 hours, an additional 475 uL of cortical media was added and the cells returned to the incubator. Exposure starts at day 0 of plating and is continued over twelve days of network development until the experiment is terminated. Cells are fed with fresh medium on DIV 5 and 9, following the recordings on those days. The entire volume of media in the well is exchanged and any vehicle or compound treatment is renewed. Complete details are found in OP-NHEERL/ISTD/SBB/TJS/2015-03-r0 (available on request, email shafer.tim@epa.gov). Measurement of the electrical activity is non-invasive, and recordings can be made from the same plate over multiple different days of the culture. In cortical neurons, this allows for the measurement of extracellular action potentials over the period during which networks form in the MEA plate.
Compound,outcome,AC50
c1ccc2c(c1)ccc1ccccc12,inactive,
CC#C[C@]1(O)CC[C@H]2[C@@H]3CCC4=CC(=O)CCC4=C3[C@@H](c3ccc(N(C)C)cc3)C[C@@]21C,,16.5 µM (active) and 25.4 µM (active)
CC1=C(/C=C/C(C)=C/C=C/C(C)=C/C(=O)O)C(C)(C)CCC1,inactive,
c1ccc2c(c1)Cc1ccccc1-2,inactive,
OCCC(F)(F)C(F)(F)C(F)(F)C(F)(F)C(F)(F)C(F)(F)C(F)(F)C(F)(F)F,inactive,
CC(O)CO (stereo not drawn),inactive,
c1ccc2cc3c(ccc4ccccc43)cc2c1,inactive,

# Test: CCTE_Shafer_MEA_acute_LDH: CCTE's Lactate Dehydrogenase Assay for Cytotoxicity in the Neural Acute Assay, Shafer Lab (AID 2284086);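 note: active means LDH release rises above DMSO vehicle level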
# In short: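 Released lactate dehydrogenase, read at 490 nm, indicated cytotoxicity after acute 40-min compound treatment of rat cortical neuron networks grown on 48-well MEA plates.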
row,Compound,outcome
1,CCC(=C(c1ccc(O)cc1)c1ccc(OCCN(C)C)cc1)c1ccccc1,inactive
2,CN1CCN(c2ccccc2/C=C2\SCCN(c3ccc(Cl)c(Cl)c3)C2=O)CC1,inactive
3,CC#C[C@]1(O)CC[C@H]2[C@@H]3CCC4=CC(=O)CCC4=C3[C@@H](c3ccc(N(C)C)cc3)C[C@@]21C,inactive
4,O=C(O)c1ccccc1C(c1ccc(O)cc1)c1ccc(O)cc1,inactive
5,Cc1cc(CCN2CCN(c3nsc4ccccc34)CC2)cc2c1NC(=O)CC2(C)C,inactive
6,CC(=O)NC1(c2cccc(F)c2)CCN(CC[C@@]2(c3ccc(Cl)c(Cl)c3)CN(c3ccccc3)C(=O)CO2)CC1,inactive
7,CC(C)CCCCCCOC(=O)CCCCC(=O)OCCCCCCC(C)C,inactive
8,OCCC(F)(F)C(F)(F)C(F)(F)C(F)(F)C(F)(F)C(F)(F)C(F)(F)C(F)(F)F,inactive
9,NC(=O)N(O)[C@@H]1C=C[C@H](Oc2cccc(Oc3ccc(F)cc3)c2)C1,inactive
10,CCCOc1sc(C(=O)N2CCC(c3cc(CN)ccc3F)CC2)c(C)c1Br,inactive
11,CCCCCCCCCCCCN1CCCC1=O,inactive
12,CC[C@H](c1ccc(O)cc1)[C@@H](CC)c1ccc(O)cc1,inactive
13,OC1CCC(C2CCCCC2)CC1 (stereo not drawn),inactive
14,CCCCCCCCCCCCc1ccccc1S(=O)(=O)O,inactive
